A short description of this assay: cell-free HIV fusion peptide-binding blockers – biochemical, uHTS, fluorescence dequenching, primary screen (AID 1986). Conditions: 30 min, stronger effect = higher value.
The mark [1] stands for this setting: measured here: repeat confirmation average inhibition, at 18.6 µM.

Molecules are shown by their SMILES. The campaign covered roughly 290,000 compounds. About 890 (0.31%) were called active. The sample holds actives, similar compounds and a random draw of the others, so the mix is not that of the screen. No stated cut-off is given here; in the data, active means inhibition mostly above about 52% (no sharp cut-off); inactive means mostly below about 76%.

Consider `Cc1c(N=C2N=C(NC(=O)Nc3ccc(Cl)cc3)c3ccccc32)c(=O)n(-c2ccccc2)n1C`, for which, where the note is “at 20 µM”, the inhibition was 137% (inactive).

Take `O=C(O)C(c1ccccc1)N1C(=O)/C(=C\c2ccc(-c3cccc(Cl)c3)o2)SC1=S` (stereo unspecified): the inhibition (at 20 µM) was 91.2% (active) and the inhibition under setting [1] worked out at 120%. In the case of `N#CC1=C(N)n2c(s/c(=C\c3cccs3)c2=O)=C(C#N)C1c1cccs1` (stereo unspecified), the inhibition (at 20 µM) is 74.8% (active).

In the case of `CN1CCN(/N=C/c2ccc(-c3ccccc3)cc2)CC1`, the inhibition (at 20 µM) was 0% (inactive).

As to `O=C(NCCCCc1ccccc1)c1cccc([N+](=O)[O-])c1`, the inhibition (at 20 µM) was 0.7% (inactive). Still for that read-out and setting: in the case of `COc1ccccc1CC(NC(C)=O)C(=O)NC1CCN(C(=O)Nc2cccc(F)c2)CC1` (stereo unspecified) it was -1.2% (inactive); in that of `O=C(Nc1nnc(-c2ccco2)s1)C1CCCCC1`, 2.3% (inactive).

`CN1Cc2sc(NC(=S)NC(=O)c3ccccc3)c(C#N)c2CC1(C)C`: the inhibition (at 20 µM) was 70.3% (active). Take `Cc1ccc(C2C3CSCC=C3C(C#N)=C(N)C2(C#N)C#N)cc1` (stereo unspecified): the inhibition (at 20 µM) was 22.2% (inactive).

Regarding `O=C1C=C(N2CCCCCC2)C(=O)N1c1ccc(Cl)cc1`, under “at 20 µM”, the inhibition was -1.8% (inactive). Regarding `O=C(O)CCN1C(=O)/C(=C/c2cn(-c3ccccc3)nc2-c2cccs2)SC1=S`, the inhibition by setting is: (at 20 µM) 90% (active); under setting [1], 142%.

For `O=C1/C(=C\c2ccc(Br)o2)Cc2ccccc21`, the inhibition (at 20 µM) is 21.7% (inactive). As to `COc1ccc(C(=O)/C(C#N)=N/Nc2ccc([N+](=O)[O-])cc2)cc1`, the inhibition (at 20 µM) was 5.5% (inactive).

`O=C(CCCN1C(=O)/C(=C\c2ccco2)SC1=S)Nc1ccc(O)cc1C(=O)O`: the inhibition is, setting by setting: (at 20 µM) 72% (inactive); under setting [1], 13%. As to `O=C(CCCCCCCCC(=O)N/N=C/c1ccco1)N/N=C/c1ccco1`, the inhibition (at 20 µM) was -2.2% (inactive). Still for that read-out and setting: in the case of `CC(=O)c1cccc(N(CC(=O)N2CCOCC2)S(C)(=O)=O)c1` it was -1.8% (inactive); in that of `NC(=S)N/N=C/c1cccc(O)c1O`, 3.4% (inactive); in that of `Cc1cc(C)cc(OCC(=O)Nc2nc(-c3cccnc3)cs2)c1`, -0.2% (inactive). Same read-out and setting: in the case of `COc1ccc(/C=C/c2cccc[n+]2C)c(O)c1` it was 2.7% (inactive); in that of `CCN(CC)c1ccc(/C=C2/C(=O)ON=C2C)cc1`, 100% (active). Same read-out and setting: in the case of `Cc1oc2cc3oc(=O)cc(C)c3cc2c1C` it was 1% (inactive); in that of `Cc1ccc2nc3c(c(Nc4cccc(O)c4)c2c1)CCC3`, -1.7% (inactive); in that of `Nc1c(C(=O)NCC2CCCO2)sc2nc3c(c(-c4ccco4)c12)CC/C3=C\c1ccco1` (stereo unspecified), 64.6% (active).

In the case of `Cc1ccccc1/C=C1\SC(=S)N(/N=C/c2cc([N+](=O)[O-])ccc2O)C1=O`, the inhibition (at 20 µM) was 26.8% (inactive). Take `CCOC(=O)c1cc(CC)sc1NC(=O)COc1ccc2c(C)cc(=O)oc2c1`: the inhibition (at 20 µM) is -0.1% (inactive). The same measure, in the same setting: the same measure for `CCC(C)NC(=O)COC(=O)c1cccnc1Nc1ccccc1F` (stereo unspecified): 0.1% (inactive); for `N#CC1(C#N)C(c2ccccc2)OC23CCCCCC2C1(C#N)C(=N)O3` (stereo unspecified): 10% (inactive); for `CCc1nnc(NS(=O)(=O)c2ccc(NC(=S)NC(=O)/C=C/c3ccccc3)cc2)s1`: 60.8% (active). Regarding `COc1ccc(NC(=O)CC2Nc3cccc4cccc(c34)NC2=O)cc1` (stereo unspecified), the inhibition was 51.5% (inactive) (at 20 µM) and -2.3% under setting [1].

On to `COc1cc(-n2nnnc2SC)c(OC)cc1Cl`, for which the inhibition (at 20 µM) is 2.2% (inactive). As for `CCOC(=O)C1CCN(C(=O)c2cc3cc4ccc(OC)cc4nc3o2)CC1`, where the note is “at 20 µM”, the inhibition is -0.9% (inactive). On the same count and under the same terms, in the case of `COc1ccc2c3c(cccc13)OC2=O` it was -1.2% (inactive).

For the compound `CCOc1cc(/C=C2\SC(=Nc3ccc(F)cc3)N(c3ccc(F)cc3)C2=O)ccc1OCC(=O)O`, the inhibition (at 20 µM) is 41.5% (inactive). On the same count and under the same terms, the same measure for `CCC(C)NC(=O)CN1C(=O)NC2NC(=O)NC21` (stereo unspecified): 0.8% (inactive); for `CCN(CC)S(=O)(=O)c1ccc(O)c(C(=O)OCC(=O)Nc2ccc(OC(F)(F)F)cc2)c1`: -1.8% (inactive); for `Cc1ccc(NC(=O)/C=C/c2ccco2)nc1`: 56.5% (active). Same read-out and setting: in the case of `O=C(NCC1CCCO1)Nc1cc(Cl)cc(Cl)c1` (stereo unspecified) it was 0.7% (inactive); in that of `Cc1c(Cl)cccc1NC(=O)N1CCCC1`, 0.6% (inactive); in that of `COc1c(Br)cc(/C=N/n2c(-c3ccccc3)n[nH]c2=S)c(O)c1Br`, 44.2% (inactive). As to `COc1ccc(NC(C)C(=O)Nc2ccc(C#N)cc2)cc1Cl` (stereo unspecified), the inhibition (at 20 µM) is 0.7% (inactive). For the compound `COc1cc(NC(=O)C2CC(c3c(F)cccc3Cl)=NO2)cc(OC)c1OC` (stereo unspecified), the inhibition (at 20 µM) was 0% (inactive). Turning to `O=C(O)CCCN1C(=O)/C(=C/c2ccncc2)SC1=S`, the inhibition (at 20 µM) is -0.7% (inactive). On to `CCCC1Nc2ccc(C(=O)O)cc2C2C=CCC12` (stereo unspecified), for which the inhibition (at 20 µM) was 49.7% (inactive). As to `Cc1ccc(N/N=C/c2ccc3c(c2)OCCO3)cc1Cl`, the inhibition (at 20 µM) was 2.7% (inactive).

For `Cc1ccc(C)n1-c1ccc(C(=O)O)cc1`, where the note is “at 20 µM”, the inhibition was -0.4% (inactive). Same read-out and setting: the same measure for `CCOc1cc(N2CCOCC2)c(OCC)cc1NC(=O)COC(=O)c1cc2ccccc2cc1O`: -0.9% (inactive); for `Cc1nn(-c2ccccc2)c(Cl)c1/C=C1\SC(=S)N(CCCCCC(=O)O)C1=O`: 33% (inactive).

Usually inhibition stands for the drop in the measured response relative to a control, in per cent.
